Assay results taken from PubChem BioAssay AID504500 (NMMLSC, 2011).
Measured potencies and affinities stand elsewhere.

These compounds were tested against Beta-adrenergic receptor kinase 1 (Homo sapiens) (UniProt P25098) (assay: aptamer displacement from bead-bound GRK2 – biochemical, cherry pick 1, bead flow cytometry, dose response (AID 504500)). Settings: bead-bound biotinylated GRK2, FAM-aptamer displacement; series mostly up to 33 µM; inhibition of aptamer binding: at the top concentration;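 active = compounds whose curve fit is tight, with span above 25% and half-effect concentration below 10 µM; inactive = the rest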.
Chain of Beta-adrenergic receptor kinase 1 (Homo sapiens) (P25098 whole entry, looked up): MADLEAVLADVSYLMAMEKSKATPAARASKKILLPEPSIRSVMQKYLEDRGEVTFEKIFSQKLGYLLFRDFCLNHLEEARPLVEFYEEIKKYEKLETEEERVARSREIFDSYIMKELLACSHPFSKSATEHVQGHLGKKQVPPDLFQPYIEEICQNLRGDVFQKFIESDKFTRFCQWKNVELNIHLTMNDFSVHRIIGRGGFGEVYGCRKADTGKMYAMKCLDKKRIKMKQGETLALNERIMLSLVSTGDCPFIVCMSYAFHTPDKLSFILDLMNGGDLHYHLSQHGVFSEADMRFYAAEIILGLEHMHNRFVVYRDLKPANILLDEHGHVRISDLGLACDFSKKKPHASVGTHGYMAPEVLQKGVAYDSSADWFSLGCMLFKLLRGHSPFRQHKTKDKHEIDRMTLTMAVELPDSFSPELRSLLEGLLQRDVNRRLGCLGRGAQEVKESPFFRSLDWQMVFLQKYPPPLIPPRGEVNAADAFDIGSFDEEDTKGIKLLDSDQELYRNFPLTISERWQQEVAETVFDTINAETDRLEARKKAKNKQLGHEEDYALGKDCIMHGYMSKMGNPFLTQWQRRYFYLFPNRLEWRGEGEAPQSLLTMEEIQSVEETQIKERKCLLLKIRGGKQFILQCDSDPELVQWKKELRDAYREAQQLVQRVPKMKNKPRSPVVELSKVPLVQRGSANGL

Inhibition of aptamer binding, inactive:
COc1ccc(NC(=O)CCS(=O)(=O)c2ccc(Br)s2)cc1 63.9%, COCCNC(=O)C/C(C)=N/NC(=O)C(=O)NC1CCCCC1 2.44%, O=C(CC1SC(N2CCCCC2)=NC1=O)Nc1cccc(C(=O)NCc2ccc(F)cc2)c1 (stereo unspecified) 99.4%, COc1ccc(OC)c(N2C(=O)[C@@H]3C(c4ccccc4Cl)=NO[C@@H]3C2=O)c1 76.3%, C=C(C)C(=O)Nc1cccc(C2=NOC3(C2)C[C@H](C(N)=O)N(C(=O)CC#N)C3)c1 (stereo partly specified) -8.72%, CC1CCN(C(=O)c2[nH]cnc2C(=O)Nc2cccc(Cl)c2)CC1 -9.82%, CCOC(=O)c1sc(NCc2ccco2)c(-c2nc3ccccc3s2)c1N 8.14%, O=C(O)C1C2C=CC(CC2)C1C(=O)O (stereo unspecified) -2.57%, C#CCSc1nc2sc3c(c2c(=O)n1C)CCC3 85.1%, COc1ccccc1-[n+]1c(C)cc(/C=C2\Sc3ccccc3N2C)cc1C -8.14%, COC(=O)c1ccccc1NC(=O)CCS(=O)(=O)c1ccc(Br)s1 -0.55%, Cc1cc2ccccc2n1CCNC(=O)C(C)Oc1ccccc1 (stereo unspecified) 63.4%, C=C(C)C(=O)Nc1cccc(C2=NOC3(C2)C[C@@H](C(N)=O)N(C(=O)/C=C/C=C/C)C3)c1 (stereo partly specified) 84.2%, CC(=O)Nc1ccc(N(C)C)cc1[N+](=O)[O-] 7.48%, CCc1ccccc1NC(=O)CCS(=O)(=O)c1ccc(Br)cc1 55.8%, Cn1c(=O)c(C(=O)NNC(=O)c2cccc(Cl)c2)c(O)c2ccccc21 85.8%, CC(C)C(C(=O)O)N1C(=O)/C(=C/C=C/c2ccco2)SC1=S (stereo unspecified) 27.4%, O=C(CCS(=O)(=O)c1ccc(Br)cc1)NCc1cccs1 78.5%, Cc1ccc(S(=O)(=O)Cc2ccc(C(=O)O)o2)cc1 -1.3%, O=C(CCS(=O)(=O)c1ccc(Br)s1)N1CCc2ccccc21 -2.03%, CCN1/C(=C/c2ccc3ccc(C)cc3[n+]2CC)Sc2ccccc21 -3.68%, COc1ccc(N2CCN(C(CNS(=O)(=O)c3ccccc3)c3ccccc3)CC2)cc1 (stereo unspecified) 3.82%, O=C(CCS(=O)(=O)c1ccc(Br)cc1)NCCc1ccccc1 76.5%, O=C(CCS(=O)(=O)c1ccc(Br)cc1)NCc1ccco1 72.6%, O=C(O)C1Nc2c(O)cc(Cl)c([N+](=O)[O-])c2C2C=CCC12 (stereo unspecified) -0.66%, CCOc1ccccc1NC(=O)CCS(=O)(=O)c1ccc(Br)cc1 1.18%, CCN1/C(=C/C=C/c2sc3ccccc3[n+]2CC)Sc2ccccc21 -5.22%, Cc1oc(-c2ccc(Cl)cc2)nc1CN1CCCC(C(=O)NCc2cccnc2)C1 (stereo unspecified) -6.31%, CCN1/C(=C/C(C)=C/c2sc3ccccc3[n+]2CC)Sc2ccccc21 17.1%, O=C(Nc1cccc(-c2ccc(N3CCOCC3)nn2)c1)c1ccccc1 -0.34%, CCOc1ccc(CCNC(=O)CCS(=O)(=O)c2ccc(Br)cc2)cc1OCC 2.77%
